{"source": "PubChem BioAssay (NCATS)", "key": {"[1]": {"target": "Rap guanine nucleotide exchange factor 3 (Homo sapiens) (UniProt O95398)", "sequence (O95398 whole entry, looked up)": "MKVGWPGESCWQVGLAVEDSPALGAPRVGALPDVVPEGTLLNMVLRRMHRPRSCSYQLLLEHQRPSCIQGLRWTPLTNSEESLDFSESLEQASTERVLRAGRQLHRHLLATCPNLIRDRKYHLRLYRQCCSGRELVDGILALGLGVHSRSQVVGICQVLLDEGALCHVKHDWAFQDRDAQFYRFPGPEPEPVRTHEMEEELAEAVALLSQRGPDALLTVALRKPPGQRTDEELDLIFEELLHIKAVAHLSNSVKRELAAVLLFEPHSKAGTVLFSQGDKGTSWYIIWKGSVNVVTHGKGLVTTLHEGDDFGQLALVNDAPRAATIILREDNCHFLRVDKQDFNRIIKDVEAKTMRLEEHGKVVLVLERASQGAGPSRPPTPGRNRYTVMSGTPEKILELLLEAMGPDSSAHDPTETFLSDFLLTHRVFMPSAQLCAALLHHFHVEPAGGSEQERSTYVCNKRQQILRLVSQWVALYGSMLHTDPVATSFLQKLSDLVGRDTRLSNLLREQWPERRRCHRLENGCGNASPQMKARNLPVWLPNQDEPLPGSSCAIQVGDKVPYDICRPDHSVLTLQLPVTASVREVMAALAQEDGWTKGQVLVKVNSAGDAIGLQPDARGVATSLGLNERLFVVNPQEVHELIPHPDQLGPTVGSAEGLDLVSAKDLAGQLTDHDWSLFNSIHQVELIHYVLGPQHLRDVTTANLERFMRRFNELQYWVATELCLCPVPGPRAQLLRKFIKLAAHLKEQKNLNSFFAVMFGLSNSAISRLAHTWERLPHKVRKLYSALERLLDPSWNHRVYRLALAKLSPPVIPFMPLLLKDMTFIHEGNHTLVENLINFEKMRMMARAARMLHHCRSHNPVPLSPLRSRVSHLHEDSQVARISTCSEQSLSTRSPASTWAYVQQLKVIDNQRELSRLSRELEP", "test": "Confirmatory qHTS for antagonist of cAMP-regulated guanine nucleotide exchange factor 3 (EPAC1) (AID 1645880); note: nearly all actives have a fitted effect of over 55% in size; note: potency is the fitted concentration of half-maximal effect", "summary_of_the_method": "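Released BODIPY-GDP fluoresces less than Rap1-bound BODIPY-GDP; the signal is followed at 480/540 nm at 5-min intervals over 30 min, after 5 min at room temperature. Reactions contain 100 nM EPAC1, 250 nM RAP1B-BODIPY-GDP and 50 uM GDP; results are normalized to ATA and DMSO.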"}, "[2]": {"target": "Rap guanine nucleotide exchange factor 3 (Homo sapiens) (UniProt O95398)", "test": "Confirmatory qHTS for agonist of cAMP-regulated guanine nucleotide exchange factor 3 (EPAC1) (AID 1645881);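 note: EPAC1 catalysed release of BODIPY-GDP from Rap1B seen as fluorescence loss; nearly all actives have a fitted effect of over 75% in size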"}, "[3]": {"target": "Rap guanine nucleotide exchange factor 4 (Homo sapiens) (UniProt Q8WZA2)", "sequence (Q8WZA2 whole entry, looked up)": "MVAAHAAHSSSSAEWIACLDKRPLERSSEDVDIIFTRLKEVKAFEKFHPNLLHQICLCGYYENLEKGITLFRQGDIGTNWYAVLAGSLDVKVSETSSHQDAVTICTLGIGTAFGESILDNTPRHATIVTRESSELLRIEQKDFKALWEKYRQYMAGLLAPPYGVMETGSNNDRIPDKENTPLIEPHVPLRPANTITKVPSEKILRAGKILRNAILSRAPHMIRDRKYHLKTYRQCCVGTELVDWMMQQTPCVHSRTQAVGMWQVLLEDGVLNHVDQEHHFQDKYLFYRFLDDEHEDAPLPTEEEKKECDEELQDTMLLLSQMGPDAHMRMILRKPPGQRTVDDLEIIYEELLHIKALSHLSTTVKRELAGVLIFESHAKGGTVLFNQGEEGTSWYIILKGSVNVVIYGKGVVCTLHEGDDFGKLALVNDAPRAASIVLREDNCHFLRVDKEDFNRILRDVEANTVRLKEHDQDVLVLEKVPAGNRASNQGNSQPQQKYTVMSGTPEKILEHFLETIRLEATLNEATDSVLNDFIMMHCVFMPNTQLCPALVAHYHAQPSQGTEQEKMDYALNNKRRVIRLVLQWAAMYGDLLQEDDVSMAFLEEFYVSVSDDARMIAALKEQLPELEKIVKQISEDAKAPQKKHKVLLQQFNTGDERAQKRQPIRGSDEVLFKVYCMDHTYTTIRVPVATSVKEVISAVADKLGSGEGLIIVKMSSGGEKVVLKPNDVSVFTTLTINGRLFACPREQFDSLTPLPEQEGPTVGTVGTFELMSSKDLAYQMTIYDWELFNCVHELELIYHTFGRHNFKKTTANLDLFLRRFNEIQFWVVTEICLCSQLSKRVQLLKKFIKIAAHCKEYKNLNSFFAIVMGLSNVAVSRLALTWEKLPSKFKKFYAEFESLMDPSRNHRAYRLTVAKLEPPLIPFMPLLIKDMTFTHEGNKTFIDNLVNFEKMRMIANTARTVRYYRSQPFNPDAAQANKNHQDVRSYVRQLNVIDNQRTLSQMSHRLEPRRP", "test": "Confirmatory qHTS for agonist of cAMP-regulated guanine nucleotide exchange factor 4 (EPAC2) (AID 1645884);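 note: nucleotide exchange releases bodipy-GDP from Rap1 and this lowers its fluorescence; nearly all actives have a fitted effect of over 65% in size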"}, "[4]": {"target": "Rap guanine nucleotide exchange factor 4 (Homo sapiens) (UniProt Q8WZA2)", "test": "Confirmatory qHTS for antagonist of cAMP-regulated guanine nucleotide exchange factor 4 (EPAC2) (AID 1645885); note: nearly all actives have a fitted effect of over 25% in size; note: potency is the fitted concentration of half-maximal effect"}, "[5]": {"target": "Rap guanine nucleotide exchange factor 3 (Homo sapiens) (UniProt O95398)", "test": "Counterscreen qHTS for antagonist of cAMP-regulated guanine nucleotide exchange factor 3 (EPAC1) (AID 1645888)", "summary_of_the_method": "(§1)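 Rap1B-BODIPY-GDP 250 nM + GDP 50 uM; cpds 7-pt, final 9.74 nM–152 uM (activator mode) or from 7.32 nM upwards (inhibitor mode); RT; FI 480/540 nm at 5 and 30 min, then ± cAMP, reread.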"}, "[6]": {"target": "Rap guanine nucleotide exchange factor 3 (Homo sapiens) (UniProt O95398)", "test": "Counterscreen qHTS for agonist of cAMP-regulated guanine nucleotide exchange factor 3 (EPAC1) (AID 1645889)", "summary_of_the_method": "as §1"}}, "note": "Records with an inconclusive call do not appear. Where a call stands in place of a potency, no number is given. Unmarked numbers belong to inactive results. Active and inactive are the calls of the source. Calls come from the whole dose curve; as a rule, active = well fitted curve in the direction sought with a large enough effect; inconclusive = small, poorly fitted or top-dose-only effect, or another doubt; inactive = no such curve, though single readings can be large; an effect the other way counts as inactive or inconclusive."}
{"smiles": "COc1ccc(C(C)=O)cc1COc1ccc(F)cc1", "values": [{"measurement": "Potency", "setting": "[1]", "result": "inactive"}, {"measurement": "Potency", "setting": "[2]", "result": "inactive"}, {"measurement": "activation", "setting": "[3]", "result": "4.69% [at 17.1 µM, percent relative to cAMP agonist control]"}, {"measurement": "Potency", "setting": "[4]", "result": "inactive"}, {"measurement": "activity change, negative = inhibition", "setting": "[5]", "result": "5.38% [at 30.8 µM]"}, {"measurement": "activation", "setting": "[6]", "result": "4.32% [at 30.8 µM]"}]}
{"smiles": "O=c1cc(-c2ccccc2)nc2c(-c3ccccc3)c(C(F)(F)F)[nH]n12", "values": [{"measurement": "Potency", "setting": "[1]", "result": "42.6 µM (active)"}, {"measurement": "Potency", "setting": "[2]", "result": "inactive"}, {"measurement": "Potency", "setting": "[3]", "result": "inactive"}, {"measurement": "Potency", "setting": "[4]", "result": "16.9 µM (active)"}, {"measurement": "Potency", "setting": "[5]", "result": "inactive"}, {"measurement": "Potency", "setting": "[6]", "result": "inactive"}]}
{"smiles": "CCCc1nc2ccccc2c(=O)n1/N=C/c1ccccc1O", "values": [{"measurement": "Potency", "setting": "[1]", "result": "37.9 µM (active)"}, {"measurement": "Potency", "setting": "[2]", "result": "inactive"}, {"measurement": "Potency", "setting": "[3]", "result": "inactive"}, {"measurement": "Potency", "setting": "[4]", "result": "inactive"}, {"measurement": "Potency", "setting": "[5]", "result": "inactive"}, {"measurement": "Potency", "setting": "[6]", "result": "inactive"}]}
{"smiles": "COc1ccc(C(=O)Nc2cccc(/C=C(\\CCC(=O)O)c3nc4ccccc4s3)c2)cc1", "values": [{"measurement": "Potency", "setting": "[1]", "result": "21.3 µM (active)"}, {"measurement": "Potency", "setting": "[2]", "result": "inactive"}, {"measurement": "Potency", "setting": "[3]", "result": "inactive"}, {"measurement": "Potency", "setting": "[4]", "result": "inactive"}, {"measurement": "Potency", "setting": "[5]", "result": "inactive"}, {"measurement": "Potency", "setting": "[6]", "result": "inactive"}]}
{"smiles": "COC1=CC(=O)c2c(ccc3ncnc(N)c23)C1=O", "values": [{"measurement": "Potency", "setting": "[1]", "result": "19 µM (active)"}, {"measurement": "Potency", "setting": "[2]", "result": "inactive"}, {"measurement": "Potency", "setting": "[3]", "result": "inactive"}, {"measurement": "Potency", "setting": "[4]", "result": "26.9 µM (active)"}, {"measurement": "Potency", "setting": "[5]", "result": "inactive"}, {"measurement": "Potency", "setting": "[6]", "result": "inactive"}]}
{"smiles": "COC(=O)CSc1nc(C)cc(Oc2ccccc2)n1", "values": [{"measurement": "Potency", "setting": "[1]", "result": "inactive"}, {"measurement": "Potency", "setting": "[2]", "result": "inactive"}, {"measurement": "Potency", "setting": "[3]", "result": "inactive"}, {"measurement": "Potency", "setting": "[4]", "result": "inactive"}, {"measurement": "Potency", "setting": "[5]", "result": "inactive"}, {"measurement": "Potency", "setting": "[6]", "result": "inactive"}]}
{"smiles": "Cc1c(C(=O)N2CCCCC2)oc2ccc(Br)cc12", "values": [{"measurement": "Potency", "setting": "[1]", "result": "inactive"}, {"measurement": "Potency", "setting": "[2]", "result": "inactive"}, {"measurement": "Potency", "setting": "[3]", "result": "inactive"}, {"measurement": "Potency", "setting": "[4]", "result": "inactive"}, {"measurement": "Potency", "setting": "[5]", "result": "inactive"}, {"measurement": "Potency", "setting": "[6]", "result": "inactive"}]}
{"smiles": "CC1Cc2cc(C(=O)O)ccc2O1", "note": "(centres undefined)", "values": [{"measurement": "Potency", "setting": "[1]", "result": "inactive"}, {"measurement": "Potency", "setting": "[2]", "result": "inactive"}, {"measurement": "Potency", "setting": "[3]", "result": "inactive"}, {"measurement": "Potency", "setting": "[4]", "result": "inactive"}, {"measurement": "Potency", "setting": "[5]", "result": "inactive"}, {"measurement": "Potency", "setting": "[6]", "result": "inactive"}]}
{"smiles": "O=c1oc2ccccc2nc1/C=C(O)/C=C\\c1ccccc1", "values": [{"measurement": "Potency", "setting": "[1]", "result": "inactive"}, {"measurement": "Potency", "setting": "[2]", "result": "inactive"}, {"measurement": "activation", "setting": "[3]", "result": "2.36% [at 17.1 µM, percent relative to cAMP agonist control]"}, {"measurement": "Potency", "setting": "[4]", "result": "inactive"}, {"measurement": "activity change, negative = inhibition", "setting": "[5]", "result": "-9.13% [at 30.8 µM]"}, {"measurement": "activation", "setting": "[6]", "result": "-0.436% [at 30.8 µM]"}]}
{"smiles": "CCOc1ccccc1C(=O)N(Cc1cccs1)c1ccc(Cl)cc1", "values": [{"measurement": "Potency", "setting": "[1]", "result": "inactive"}, {"measurement": "Potency", "setting": "[2]", "result": "inactive"}, {"measurement": "Potency", "setting": "[3]", "result": "inactive"}, {"measurement": "Potency", "setting": "[4]", "result": "inactive"}, {"measurement": "Potency", "setting": "[5]", "result": "inactive"}, {"measurement": "Potency", "setting": "[6]", "result": "inactive"}]}
{"smiles": "COC(=O)c1cc2sc(C)cc2n1Cc1cccc(OC)c1", "values": [{"measurement": "Potency", "setting": "[1]", "result": "inactive"}, {"measurement": "Potency", "setting": "[2]", "result": "inactive"}, {"measurement": "Potency", "setting": "[3]", "result": "inactive"}, {"measurement": "Potency", "setting": "[4]", "result": "inactive"}, {"measurement": "Potency", "setting": "[5]", "result": "inactive"}, {"measurement": "Potency", "setting": "[6]", "result": "inactive"}]}
{"smiles": "Cc1csc(SCC(=O)NC23CC4CC(CC(C4)C2)C3)n1", "values": [{"measurement": "Potency", "setting": "[1]", "result": "inactive"}, {"measurement": "Potency", "setting": "[2]", "result": "inactive"}, {"measurement": "activation", "setting": "[3]", "result": "1.39% [at 17.1 µM, percent relative to cAMP agonist control]"}, {"measurement": "Potency", "setting": "[4]", "result": "inactive"}, {"measurement": "activity change, negative = inhibition", "setting": "[5]", "result": "-23.6% [at 30.8 µM]"}, {"measurement": "activation", "setting": "[6]", "result": "22.6% [at 30.8 µM]"}]}
{"smiles": "O=C(NC1CCN(Cc2ccccc2)CC1)c1cn(-c2ccccc2)nc1-c1cccnc1", "values": [{"measurement": "Potency", "setting": "[1]", "result": "inactive"}, {"measurement": "Potency", "setting": "[2]", "result": "inactive"}, {"measurement": "Potency", "setting": "[3]", "result": "inactive"}, {"measurement": "Potency", "setting": "[4]", "result": "inactive"}, {"measurement": "Potency", "setting": "[5]", "result": "inactive"}, {"measurement": "Potency", "setting": "[6]", "result": "inactive"}]}
{"smiles": "Cc1cccc(-c2nc(SCC(=O)Nc3cccc(C(F)(F)F)c3)n3[nH]c(=O)cc3n2)c1", "values": [{"measurement": "Potency", "setting": "[1]", "result": "84.9 µM (active)"}, {"measurement": "Potency", "setting": "[2]", "result": "inactive"}, {"measurement": "Potency", "setting": "[3]", "result": "inactive"}, {"measurement": "Potency", "setting": "[4]", "result": "inactive"}, {"measurement": "Potency", "setting": "[5]", "result": "inactive"}, {"measurement": "Potency", "setting": "[6]", "result": "inactive"}]}
{"smiles": "CC(OC(=O)CNC(=O)COc1ccccc1)C(=O)N(C)Cc1ccccc1", "note": "(centres undefined)", "values": [{"measurement": "Potency", "setting": "[1]", "result": "inactive"}, {"measurement": "Potency", "setting": "[2]", "result": "inactive"}, {"measurement": "activation", "setting": "[3]", "result": "1.04% [at 17.1 µM, percent relative to cAMP agonist control]"}, {"measurement": "Potency", "setting": "[4]", "result": "inactive"}, {"measurement": "activity change, negative = inhibition", "setting": "[5]", "result": "-17.7% [at 30.8 µM]"}, {"measurement": "activation", "setting": "[6]", "result": "-1.24% [at 30.8 µM]"}]}
{"smiles": "Fc1cccc(Cc2c(-c3ccccc3)nc3ccc(Cl)cn23)c1", "values": [{"measurement": "Potency", "setting": "[1]", "result": "inactive"}, {"measurement": "Potency", "setting": "[2]", "result": "inactive"}, {"measurement": "Potency", "setting": "[3]", "result": "inactive"}, {"measurement": "Potency", "setting": "[4]", "result": "inactive"}, {"measurement": "Potency", "setting": "[5]", "result": "inactive"}, {"measurement": "Potency", "setting": "[6]", "result": "inactive"}]}
{"smiles": "O=c1c2ccccc2nc(/C=C/c2cccnc2)n1CCc1ccccc1", "values": [{"measurement": "Potency", "setting": "[1]", "result": "23.9 µM (active)"}, {"measurement": "Potency", "setting": "[2]", "result": "inactive"}, {"measurement": "Potency", "setting": "[3]", "result": "inactive"}, {"measurement": "Potency", "setting": "[4]", "result": "inactive"}, {"measurement": "Potency", "setting": "[5]", "result": "inactive"}, {"measurement": "Potency", "setting": "[6]", "result": "inactive"}]}
{"smiles": "N#Cc1c(-c2ccccc2)nc(SCC(=O)N2c3ccccc3Sc3ccccc32)[nH]c1=O", "values": [{"measurement": "Potency", "setting": "[1]", "result": "19 µM (active)"}, {"measurement": "Potency", "setting": "[2]", "result": "inactive"}, {"measurement": "Potency", "setting": "[3]", "result": "inactive"}, {"measurement": "Potency", "setting": "[4]", "result": "inactive"}, {"measurement": "Potency", "setting": "[5]", "result": "inactive"}, {"measurement": "Potency", "setting": "[6]", "result": "inactive"}]}
{"smiles": "CC(C)(C)c1ccc(CC(=O)N2CCC2(C)C(=O)NS(=O)(=O)c2ccccc2)cc1", "note": "(centres undefined)", "values": [{"measurement": "Potency", "setting": "[1]", "result": "inactive"}, {"measurement": "Potency", "setting": "[2]", "result": "inactive"}, {"measurement": "activation", "setting": "[3]", "result": "0.17% [at 17.1 µM, percent relative to cAMP agonist control]"}, {"measurement": "Potency", "setting": "[4]", "result": "inactive"}, {"measurement": "activity change, negative = inhibition", "setting": "[5]", "result": "-2% [at 30.8 µM]"}, {"measurement": "activation", "setting": "[6]", "result": "19.6% [at 30.8 µM]"}]}
